Active and inactive are the calls of the source. Rule for the calls: active = hit-call score of the fitted dose curve at least 0.9, where 1 is the maximum; inactive = score below 0.9.

This experiment can be described thus: ATG_AP_2_CIS: Attagene CIS-FACTORIAL HepG2 Assay for human Activator Protein 2 (AP-2) (AID 2282932). The note with it: HepG2 AP-2 cis-reporter, Attagene transcription factor profiling; actives raise or lower the signal. As for the experimental part: ATG_CIS is a cell-based, multiplexed-readout assay that uses HepG2, a human liver cell line, with measurements taken at 24 hours after chemical dosing in a 24-well plate.ATG_AP_2_CIS is one of 52 assay component(s) measured or calculated from the ATG_CIS assay. It is designed to make measurements of mRNA induction, a form of inducible reporter, as detected with fluorescence intensity signals by Reverse transcription polymerase chain reaction (RT-PCR) and Capillary electrophoresis technology.Data from the assay component ATG_AP_2_CIS was analyzed into 1 assay endpoint. This assay endpoint, ATG_AP_2_CIS, was analyzed with bidirectional fitting relative to DMSO as the negative control and baseline of activity. Using a type of inducible reporter, measures of mRNA for gain or loss-of-signal activity can be used to understand the reporter gene at the transcription factor-level as they relate to the gene TFAP2A and TFAP2B and TFAP2D. Furthermore, this assay endpoint can be referred to as a primary readout, because this assay has produced multiple assay endpoints where this one serves a reporter gene function. To generalize the intended target to other relatable targets, this assay endpoint is annotated to the dna binding intended target family, where the subfamily is basic helix-turn-helix leucine zipper.
Human liver HepG2 cells are transiently transfected with multiple reporter transcription units (MRTUs) in 6-well plates using FuGene 6 reagent (Roche; 3 ml FuGene/1 mg DNA). The MRTU constructs are regulated by a cis-regulating element (promoter). […] A major difference between the CIS and TRANS system is that in CIS activities of endogenous TFs are measured, whereas the TRANS assay evaluates changes in activities of exogenous, chimeric NR-Gal4 proteins. […] At the end of 24 hour incubation, total RNA was isolated using TriZol reagent (Invitrogen). The isolated RNA is then reverse-transcribed using oligo(dT) primer and Mo-MLV reverse transcriptase (Invitrogen) with DNAse I (Ambion) treatment for 30 min. The one-tenth of the produced cDNA was amplified by PCR using Taq DNA polymerase (Invitrogen) and two reporter sequence-specific primers. The PCR products were fluorescently labeled by primer extension with 6-arboxyfluorescein (6-FAM) 5'-labeled reporter sequence-specific primer (2 min at 95 C, 20 s at 68 C and 10 min at 72 C) and these products were digested with 5U of HpaI (New England Biolabs) for 2h at 37 C. The fragments were purified using Qiaquick PCR columns (Qiagen), analyzed on an ABI 3130xL genetic analyzer (Applied Biosystems) with peak positions identified by using a set of X-rhodamine (ROX)-labeled MapMarker1000 molecular weight standards (BioVentures). The raw capillary electrophoresis data was processed using Attagraph software (Attagene).
In the case of `CC(C)CCCC(C)CC=O` (stereo not given), the molecule was classed as inactive.

With `COc1ccc(-c2coc3cc(O)ccc3c2=O)cc1`, the molecule was called inactive.

In the case of `O=CC1CC1`, the outcome was inactive.

As a reminder, the AC50 is the concentration at which the activity in the assay is half-maximal. As for `Cc1ccc([N+](=O)[O-])cc1S(=O)(=O)O`, the half-maximal activity concentration (AC50) was 163 µM (active). As to `CCCCOCCOC(=O)COc1nc(Cl)c(Cl)cc1Cl`, the result was inactive.

In the case of `CC1=Nc2ccc3ccccc3c2C1(C)C`, the molecule was called inactive. The same measure, in the same setting: under `CC1(C)[C@H]2CC[C@]1(C)C(=O)C2` stands “inactive”; under `CCCCC/C=C\CCC=O`, “inactive”; under `COc1cc(NC(=O)CC(C)=O)c(OC)cc1Cl`, “inactive”.

As for `Cn1c([N+](=O)[O-])cnc1COC(N)=O`, the molecule was called inactive. Take `O=S(=O)(O)CC(O)CCl` (stereo not given): the molecule was classed as inactive. Regarding `Cc1ccccc1C`, the molecule was classed as inactive. With `CC=C1CC2C=CC1C2` (stereo not given), the result was inactive. For `CN(C)CCCN(C)C`, the result was inactive.

Take `CCCCCCC1(C)CCC(=O)O1` (stereo not given): the result was inactive. Take `CC(C)(c1cc(Br)c(OCCO)c(Br)c1)c1cc(Br)c(OCCO)c(Br)c1`: the AC50 is 10.5 µM (active). Regarding `O=C(OCC1CCC2OC2C1)C1CCC2OC2C1` (stereo not given), the result was inactive. Still for that read-out and setting: as for `O=C(c1ccccc1)C1CCC1`, the entry is “inactive”; as for `COC(F)(F)C(F)(C(F)(F)F)C(F)(F)F`, “inactive”; as for `CCCCNc1ccc(NCCCC)c2c1C(=O)c1ccccc1C2=O`, “inactive”. As for `COc1ccc([C@@H]2CC(=O)c3c(O)cc(O[C@@H]4O[C@H](CO[C@@H]5O[C@@H](C)[C@H](O)[C@@H](O)[C@H]5O)[C@@H](O)[C@H](O)[C@H]4O)cc3O2)cc1OC`, the call was inactive. Still for that read-out and setting: under `CC(C)c1ccc(C#N)cc1` stands “inactive”; under `CCOC(=O)NNc1nncc2ccccc12`, “inactive”; under `CC(C)(C)C(=O)CCc1ccc(Cl)cc1`, “inactive”. Same read-out and setting: as for `FC(F)(F)C(=NOCC1OCCO1)c1ccc(Cl)cc1`, the entry is “inactive”; as for `Cc1cc(O)c(Cl)c(C)c1Cl`, “inactive”.

Consider `Cc1cc(C)c(C)c(O)c1`, for which the molecule was classed as inactive. Still for that read-out and setting: as for `CC1OC1C1CCC2(C)OC2C1` (stereo not given), the entry is “inactive”. As for `C=CCOc1c(Br)cc(Br)cc1Br`, the molecule was called inactive. On to `Cc1ccc(C(C)c2ccc(C)c(C)c2)cc1C`, for which the call was inactive. Take `CC(C)(Oc1ccc(C2CC2(Cl)Cl)cc1)C(=O)O` (stereo not given): the outcome was inactive. With `C(=CC=Nc1ccccc1)C=CNc1ccccc1`, the call was inactive. Regarding `CC(C)(C)c1n[nH]c(=O)n(N)c1=O`, the outcome was inactive. As to `CCOC(=O)[C@H](C)O`, the outcome was inactive. On the same count and under the same terms, as for `C=C1C2CCC(C2)C1(C)C` (stereo not given), the entry is “inactive”; as for `CC=CC(F)(F)C(F)(F)C(F)(F)F`, “inactive”; as for `O=C1C=CC(=O)O1`, “inactive”. `Cc1c(C)c([N+](=O)[O-])c(C(C)(C)C)c([N+](=O)[O-])c1C`: the molecule was called inactive.

As for `COCC(C)N` (stereo not given), the result was inactive. With `CCO[Si](C)(OCC)OCC`, the result was inactive.

(Values after PubChem BioAssay (EPA / NIEHS).)
